Experimental data published in PubChem BioAssay AID488969 (Vanderbilt High Throughput Screening Facility, 2010).
In all, about 110,000 compounds were measured (“z-score”: median about -0.1, highest 2% from about 2 on). For the sample, the highest values were picked, then their nearest neighbours and some compounds at random. Calls of active or inactive are those of the source.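 How the source made its calls: active means z-score in the third read window above 3 or below -3; inactive means the rest.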

Each molecule was assayed against Metabotropic glutamate receptor 8 (Rattus norvegicus) (UniProt P70579) (assay: rat mGluR8 modulators via GIRK flux, primary screen, cell-based, thallium flux, HTS (AID 488969)). Conditions: HEK293 rat mGluR8, GIRK (G protein-gated inwardly rectifying potassium channel) thallium flux, FluoZin2; at 10 µM; stronger effect = higher value; submaximal glutamate (EC20) added with thallium.
Metabotropic glutamate receptor 8 (Rattus norvegicus), sequence (P70579 whole entry, looked up): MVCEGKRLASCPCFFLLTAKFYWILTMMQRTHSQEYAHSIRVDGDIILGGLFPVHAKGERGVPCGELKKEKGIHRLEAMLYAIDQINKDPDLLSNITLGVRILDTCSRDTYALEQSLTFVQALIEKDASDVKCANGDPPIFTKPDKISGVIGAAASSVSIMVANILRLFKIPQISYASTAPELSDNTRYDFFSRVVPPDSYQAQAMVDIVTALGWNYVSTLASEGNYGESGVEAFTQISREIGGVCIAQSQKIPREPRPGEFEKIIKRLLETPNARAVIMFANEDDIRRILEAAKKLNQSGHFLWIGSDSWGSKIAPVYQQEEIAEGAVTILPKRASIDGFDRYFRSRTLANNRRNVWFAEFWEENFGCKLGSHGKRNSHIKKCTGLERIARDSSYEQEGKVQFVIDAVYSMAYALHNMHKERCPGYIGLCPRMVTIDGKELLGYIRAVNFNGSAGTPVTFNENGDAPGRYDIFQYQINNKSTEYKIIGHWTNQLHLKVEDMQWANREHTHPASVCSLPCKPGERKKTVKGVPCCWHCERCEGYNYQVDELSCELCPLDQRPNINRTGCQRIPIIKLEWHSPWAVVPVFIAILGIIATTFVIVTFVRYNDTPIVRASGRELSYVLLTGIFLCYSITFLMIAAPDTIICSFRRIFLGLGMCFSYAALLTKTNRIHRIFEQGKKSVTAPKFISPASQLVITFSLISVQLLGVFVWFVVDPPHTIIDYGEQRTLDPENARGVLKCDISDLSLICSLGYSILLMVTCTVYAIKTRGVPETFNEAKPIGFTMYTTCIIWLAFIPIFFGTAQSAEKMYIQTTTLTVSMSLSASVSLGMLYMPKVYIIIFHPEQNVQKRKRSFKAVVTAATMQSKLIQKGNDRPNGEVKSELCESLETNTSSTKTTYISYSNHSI
In the case of O=C1CS/C(=N\C(=O)N2c3ccccc3Sc3ccccc32)N1, the z-score is reported as 7.66 (active).
With CCN=c1scc(-c2cccs2)n1/N=C/c1cc(OC)ccc1O the z-score was 2.02.
With CCN(/C=N/c1sc2c(c1C#N)CCCCC2)CC the z-score was -0.292.
Molecule COCCn1c(SCc2nc(N)nc(Nc3ccccc3C)n2)nc2ccccc2c1=O has a z-score of -0.279.
CCN(CC)CCNC(=O)c1ccc(NC(=O)c2ccc(Cl)c(S(=O)(=O)Nc3ccccc3OC)c2)cc1 was tested, and the z-score was 2.14.
In the case of Cc1cc(C(=O)COC(=O)Cc2n[nH]c(=O)c3ccccc23)c(C)n1-c1ccc2c(c1)OCCO2, the z-score is reported as -0.104.
CCOCCc1nnc(NC(=O)c2cccs2)s1 gave a z-score of -0.0424.
For CCCN(CCC)CCNC(=O)C(NS(=O)(=O)c1ccc2c(c1)CCC(=O)N2)c1ccccc1 (stereo unspecified), the z-score was 10 (active).
O=C(NCCOCCOCCNC(=O)c1cccnc1)c1cccnc1 was tested, and the z-score was 0.119.
CC(=O)c1cnc(Nc2ccccc2)s1 was tested, and the z-score was 0.548.
For COc1ccc(CO/N=C/c2c(C)[nH]c(=O)[nH]c2=O)cc1, the z-score was 3.36 (active).
CCOc1cc(C2NN=C(c3ccccc3)S2)ccc1OCc1ccc(F)cc1 (stereo unspecified) was tested, and the z-score was 0.745.
With COc1ccc(NC(=O)c2cc(Cl)ccc2NC(=O)c2ccco2)c(OC)c1 the z-score was 0.354.
In the case of Cc1csc(NC(=O)C(Cc2ccccc2)n2cccc2)n1 (stereo unspecified), the z-score is reported as 5.2 (active).
With Cc1ccc(NC(=S)Nc2ccc(Cl)c(Cl)c2)c(OC(F)F)c1 the z-score was 5.16 (active).
In the case of CCc1cc2c(=O)[nH]c(Cc3ccccc3)nc2s1, the z-score is reported as -0.371.
In the case of CNC(=S)N1CCN(c2cccc(OC)c2)CC1, the z-score is reported as 0.273.
In the case of O=C(Cc1ccc([N+](=O)[O-])cc1)Nc1nnc(C2CC2)s1, the z-score is reported as 1.17.
For Clc1ccc(Cn2ncc3c(N4CCCCC4)ncnc32)cc1, the z-score was -0.535.
Molecule CC(C)(C)NC(=O)c1nc2ccccc2s1 has a z-score of 0.283.
With COc1ccc(NC(=O)COC(=O)C2CCCCC2)c([N+](=O)[O-])c1 the z-score was 0.159.
Cc1cccc(SCc2noc(C(=O)NC(C)C)c2C(=O)O)c1 gave a z-score of -0.0231.
For O=C(Cc1ccccc1)Nc1c(C(=O)N2CCCCCC2)cnn1-c1ccccc1, the z-score was -0.477.
Work on CCN1C(=O)CC(N2CCC(Cc3ccccc3)CC2)C1=O (stereo unspecified) yielded a z-score of -0.239.
COc1ccc(CSCC(=O)N/N=C/c2ccccc2OCc2ccccc2)cc1 gave a z-score of 1.27.
In the case of CCCCN(C)CCNC(=O)Cn1ncc2c(=O)oc3ccc(C)cc3c21, the z-score is reported as -0.464.
In the case of CC(C(=O)N1c2ccccc2CCc2ccccc21)n1nnc(-c2ccc(N(C)C)cc2)n1 (stereo unspecified), the z-score is reported as 0.255.
CC(c1ccccc1)n1c(-c2ccncc2)n[nH]c1=S (stereo unspecified) showed a z-score of 0.000563.
CC(=O)Nc1ccc(NC(=O)c2ccc(Cn3cc(Cl)cn3)cc2)cc1 showed a z-score of -0.369.
For CCc1nnc(NC(=O)CN2CCN(c3cccc(OC)c3)CC2)s1, the z-score was 0.136.
In the case of Cc1ccc(NC(=O)c2ccc(CSc3nnnn3C)cc2)cc1, the z-score is reported as -0.174.
